16 molecules from paper PMC12136788 can be followed below.

Sequences and labels used below:
T1: UNK ZnF1-3 (human, UniProt Q9C0B0 31-174)
T1 sequence: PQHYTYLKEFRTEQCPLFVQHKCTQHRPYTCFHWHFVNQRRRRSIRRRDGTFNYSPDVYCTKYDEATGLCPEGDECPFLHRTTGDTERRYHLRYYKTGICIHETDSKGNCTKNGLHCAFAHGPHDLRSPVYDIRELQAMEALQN

B1: chr22:38201524:38201525:+_ENSG00000189060_ENST00000340857|hu_hu|FALSE|FALSE (ssRNA)
RNA: GGGAGUUCUACAGUCCGACGAUCCGCAGGGGCGGACGUGGAAUUCUCGGUCAUGGUGGCCUGUCUGGUCCGGCUGUUGAAGGCGCCUUCCAAAGGGCCAGCCCUCGUCGGAGGCUGAGCAAAGCCUGCCUCGGGAUCUGCUCCCAACAGAGGAUUGAGCAUCA
B2: chr16:17038481:17038482:+_ENSMUSG00000063358_ENSMUST00000069107|mus_mus|FALSE|FALSE (ssRNA)
RNA: GGGAGUUCUACAGUCCGACGAUCCUUGUCCUGACCAAUUUAAGAUCUGUAUCCUGGCUGGAAUCUAGCAGUCUCUUCAAAAAUGAGUUCUUUGAGCUUCUCCUUAGGUAAGUCGUCCAACUCCAUGUCAAACUUGAAUGGCGCCAACAGAGGAUUGAGCAUCA
B3: chr11:77336104:77336105:-_ENSG00000074201_ENST00000525064|hu_mus|hu_hu_hu_mus_False|48_108 (ssRNA)
RNA: GGGAGUUCUACAGUCCGACGAUCCUCGCACAUUGCAGUGAACAUCGCCUCCAAUGCUGACUUAUCACUGGGCACAAAUCGAAAUUCAGUAAUAGGUUCAACAUCAUCAUUGUCUUCCUCAUCUUCAUCAGAGAGAGGUUCUUUCAACAGAGGAUUGAGCAUCA
B4: 42454244_42454364_2548_CDS_ENSG00000166887_ENST00000318006|human|control|control (ssRNA)
RNA: GGGAGUUCUACAGUCCGACGAUCAUGGAGAAGGUUCUUGAGCACUUGAUUGAACCGUUUCUUUUGUGCAUUUUCUUCCAAGACCUUUUCCAGGAAGAUGCGUAUGUCAUUGAUCUGAGUGUUUGCUGGCAGAAGGUUGAGGGCCAACAGAGGAUUGAGCAUCA
B5: chr3:9412954:9412955:+_ENSG00000134077_ENST00000452837|hu_mus|hu_hu_hu_mus_False|1_78 (ssRNA)
RNA: GGGAGUUCUACAGUCCGACGAUCGGUUGAUAUCUCUUCUUUGAUGGCUGGAUUUUCAUAAUAAUCUAAGAUAUGUGAAUCUGAAGUGCUGCUGGCAUGCUUUUUCUUACCAUCUUUCUCAUCUGCUUUGUCUCCUUGUCCAUUCAACAGAGGAUUGAGCAUCA
B6: chr7:141441981:141441982:+_ENSG00000106028_ENST00000265304|hu_mus|hu_hu_hu_mus_False|38_38 (ssRNA)
RNA: GGGAGUUCUACAGUCCGACGAUCCUCAUGUCUUACAAACUGACGAAAUACCUGUAACACAGGUCUUCGAAACAUGGCUUCUGUUUUUCUUACAACCAGUCUAAUCUGCUUUUCCUAAAGGAAAGAAAGAAAAGAGAAAAAUGACAACAGAGGAUUGAGCAUCA
B7: 54532081_54532201_669_3pUTR_ENSMUSG00000073678_ENSMUST00000097739|mouse|control|control (ssRNA)
RNA: GGGAGUUCUACAGUCCGACGAUCGACUGAGCAGAGACAUAAAGAAAGCAAAAGAAACACCACAGGGAAGGUUUCAACUGUAGUAACCAGACAUCUACACCAAAAAUGGAUUGUGCAAAACAACUGAUUUUUUUUUUUUUUUUACAACAGAGGAUUGAGCAUCA
B8: 32390341_32390461_6886_3pUTR_ENSMUSG00000053774_ENSMUST00000115151|mouse|control|control (ssRNA)
RNA: GGGAGUUCUACAGUCCGACGAUCACUUUAACCCAAGGAGGACCCAGAGGUUCAAGGUUAUGUUCAACUAACUACACAGUCACUGAAGAGGUCAGCCUGAUCCAGGACAACCAGGACUAGAUAAAGAAAACUUAUCUCAAAGAACAACAGAGGAUUGAGCAUCA
B9: 110765750_110770449_1192_CDS_ENSG00000174437_ENST00000539276|human|control|control (ssRNA)
RNA: GGGAGUUCUACAGUCCGACGAUCCUCAUUAAGGGAACAAGUAUCACCUUCCACUCUGUCCAGAAUGAACAUCCUGCAGACUGACAUCUGGUUUGUUGUAAGUGUACCAGUCUUGUCUGAGCAGAUAACAGAAGUACAACCAAGCAACAGAGGAUUGAGCAUCA
B10: chr1:33860009:33860010:-_ENSMUSG00000042197_ENSMUST00000044455|mus_mus|motif|central (ssRNA)
RNA: GGGAGUUCUACAGUCCGACGAUCGCUGGAGAUAUCCCAAGGAACUGACGAGCUCUCACUUGGCCUAGAAUGAUGAAAUCGGAAACAACUCCUGGACUGCAGAUCACGUAUGACUCGGGACAUCUCAGCCACUUGUGUCUGGAGCAACAGAGGAUUGAGCAUCA
B11: 2840810_2840930_7205_3pUTR_ENSG00000087266_ENST00000503393|human|control|control (ssRNA)
RNA: GGGAGUUCUACAGUCCGACGAUCUGAGACCCUGUCUCAGAAAAAAAAAAAAAGAAAAGAAAAAGAAAAAGACAACAAGUUAAAAAAUGGGCAAAAGAUGAUAGACACUUCACAGGAGACAAAAUCAAAAUGGUUAAUAAAAACCAACAGAGGAUUGAGCAUCA
B12: chr14:52780626:52780627:-_ENSMUSG00000035726_ENSMUST00000046709|mus_mus|FALSE|FALSE (ssRNA)
RNA: GGGAGUUCUACAGUCCGACGAUCUGAGCACUGCACCACAUAUGGACUUGUAAGGAGGAAAAAAAAAAAAAAAAAAAAAAAAAAAACAGCCACGAGUGCCAGUGUUUGUCUUCUGAUGCAGCAAAAACAACCCCAGAAUGUGCACAACAGAGGAUUGAGCAUCA
B13: chr3:148802587:148802588:-_ENSG00000071794_ENST00000310053|hu_mus|FALSE|FALSE (ssRNA)
RNA: GGGAGUUCUACAGUCCGACGAUCUCCAACAACUUGUCCUCUCAUAGUUCCAAAUAAAACCAAAUCUUGCUCUUCAUCACUCGUUAGGAAGUCAUCUGGAGGAAUAAUGUCUUGGAAUUCAAAAUGUGGCAAGAAAGUUGAGUACAACAGAGGAUUGAGCAUCA
B14: chr3:142455422:142455423:-_ENSMUSG00000004591_ENSMUST00000043812|mus_hu|FALSE|FALSE (ssRNA)
RNA: GGGAGUUCUACAGUCCGACGAUCGAAAAAACAAUAAAGUCAUAGAUUAGGAGAAAAAAAUAUAAAAUCAAACCAAACCAAAACAAACAAAAAACUACAGGCAAGUGGAAAGUCAUGGUUUGUAAAAAGACAACCCUAAAAGAGCAACAGAGGAUUGAGCAUCA
B15: chr5:56189439:56189440:+_ENSG00000095015_ENST00000399503|hu_hu|FALSE|FALSE (ssRNA)
RNA: GGGAGUUCUACAGUCCGACGAUCAAAGACUGGAUGCUUCAGUAGCUCUCUUGAUGGAGGUCUGUCCUGAGGUUGAAGUUCUAAACAACGAAGAGCCACAUCUCGUAAACCAGGAGACAAAUGUGAAGGGAUCGAUGGAGCAGUCAACAGAGGAUUGAGCAUCA
B16: chr4:148551591:148551592:-_ENSMUSG00000063077_ENSMUST00000060537|mus_hu|mus_mus_mus_hu_False|1_48 (ssRNA)
RNA: GGGAGUUCUACAGUCCGACGAUCACCUGACAAAAUUAAAUAUCCCUGUAAAUUAGACAAUAAGCAGCAGGCAACAAAGUCUUUGCUUUGAAAUAUGUGCCAGGAAAAGUCAUCUUGUUUUUAGAUCUCAAGAGACACAACCAUCAACAGAGGAUUGAGCAUCA

The full ranking holds about 24,000 sequences; the median of “enrichment r” is about 0.99, and the highest 2% start at about 3.7. The list comes from a sample in which the highest values are over-represented; it also holds similar and randomly drawn sequences.

In the assay the target is T1, UNK ZnF1-3. The assay is described as follows: nsRBNS (natural sequence RNA bind-n-seq); RBNS binding buffer (assumed for nsRBNS): 25 mM Tris pH 7.5, 150 mM KCl, 3 mM MgCl2, 0.01% Triton X-100, 500 ug/ml BSA, 20 U/ml SUPERase-In, 4 C; UNK is unkempt and MSI1 is Musashi-1; names of the RNAs are library labels; protein concentration not given here; high values mean tight binding.
The molecule B1 gave a binding signal of 0.944 enrichment R. As to B2, the binding signal stood at 0.719 enrichment R. To B3 belongs 0.872 enrichment R; to B4, 1.14 enrichment R; to B5, 0.44 enrichment R. The same measure for B6: 0.817 enrichment R. The same measure for B7: 4.75 enrichment R. B8 had a binding signal of 1.33 enrichment R. The same measure for B9: 0.886 enrichment R. As for B10, the binding signal was 0.781 enrichment R. Turning to B11, the binding signal was found to be 8.04 enrichment R. The molecule B12 displayed a binding signal of 12.8 enrichment R. To B13 belongs 1.23 enrichment R. The same measure for B14: 3.8 enrichment R; for B15: 1.08 enrichment R. To B16 belongs 1.29 enrichment R.
